HT1080 IDH1KD tx = kills HT-1080 cells with IDH1 knockdown; HT-1080 IDH1 knockdown viability, ATP luminescence, 48 h; Potency, µM (series often up to 46.1 µM), for the others: top-dose activity, negative = toxicity, hits mostly cytotoxic; actives 2% (n = 360,000);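 also: 0% = DMSO wells and -100% = cell-free medium wells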
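After a 2 h attachment period, IDH1KD HT-1080 cells took pin-transferred compound for 48 h at 37 °C; ATP-based luminescence after 10 min room-temperature reagent incubation reported viability.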
MCF10A rereplic = inducers of DNA re-replication in MCF 10A breast cells; AID 624296; actives 2.9% (n = 350,000); Potency, µM (doses to about 46.1 µM), for the others: top-dose activity, positive = re-replication, usual class: activators; MCF 10A DNA re-replication, Hoechst nuclear intensity, 48 h; also: % of control where 0% means no effect; nearly all actives have a fitted effect of over 50% in size
KB-3-1 cytotox = KB-3-1 parental cell cytotoxicity; KB-3-1 viability, CellTiter-Glo ATP luminescence, 72 h; Potency, µM (top dose mostly 46.1 µM), usual class: cytotoxic; actives 1.4% (n = 400,000); AID 1347075; also: % is scaled to controls: 0 for no effect and ±100 for the full control effect; nearly all actives have a fitted effect of over 60% in size
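Viability of parental KB-3-1 cells, measured by CellTiter-Glo luminescence, followed a 72 h incubation at 37 °C with pinned compounds in phenol-red-free DMEM containing 10% FBS.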
SW480 rereplic = induces DNA re-replication in SW480 colon adenocarcinoma cells; SW480 DNA re-replication, Hoechst DNA content imaging, 48 h; Potency, µM (top dose mostly 46.1 µM), for the others: at the top dose re-replication activation, most hits filed as activators; actives 1.8% (n = 340,000); also: % of control where 0% means no effect; nearly all actives have a fitted effect of over 55% in size
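Hoechst fluorescence of nuclei (405 nm excitation, 500-530 nm emission) measured by plate-scanning imager after 48 hr compound exposure at 37 C; re-replication scored as increased number of nuclei with elevated intensity.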
HT1080NT lethal = kills 2HG-producing HT-1080-NT fibrosarcoma cells | HT-1080-NT fibrosarcoma viability, CellTiter-Glo ATP luminescence, 48 h | actives 1.6% (n = 360,000) | Potency, µM (titrated, usually from 46.1 µM), for inactives: at the highest dose activity, negative = less viability, most hits filed as cytotoxic | AID 686970;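 also: NT is the 2HG producing partner of a matched IDH1 knockdown line; 0% = DMSO-treated cells and -100% = media-only wells without cells; nearly all actives have a fitted effect of over 55% in size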
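Viability of the 2HG-overproducing fibrosarcoma line after 48 hours of compound exposure at 37 degrees C was determined by luminescence with CellTiter-Glo, and concentration-effect curves were then fitted and categorized.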
KB-V1 cytotox = KB-V1 MDR subline cytotoxicity; KB-V1 MDR cells viability, CellTiter-Glo, 72 h; actives 3.4% (n = 400,000); Potency, µM (series often up to 46.1 µM), most hits filed as cytotoxic; also: % is scaled to controls: 0 for no effect and ±100 for the full control effect; nearly all actives have a fitted effect of over 60% in size
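Luminescent ATP read-out (CellTiter-Glo, 10 min) measures survival of drug-selected KB-V1 MDR cells after 72 h, 37 degrees C compound exposure. Medium: phenol-red-free DMEM, 10% FBS. Values from fitted concentration-response curves.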
The depositor's hits bear a star; i = inactive; ? = inconclusive; . = not tested or not shown; ! = a repeat was not active; [ ] = remark or other dose. Shown are actives, neighbours in structure and some others; about 7.9% of the full set was active somewhere. Calls follow the shape of the dose curve; as a rule, active = well fitted curve in the direction sought with a large enough effect; inconclusive = small, poorly fitted or top-dose-only effect, or another doubt; inactive = no such curve, though single readings can be large; an effect the other way counts as inactive or inconclusive. Potency is read from the fitted curve at half-maximal effect.

SMILES	HT1080 IDH1KD tx	MCF10A rereplic	KB-3-1 cytotox	SW480 rereplic	HT1080NT lethal	KB-V1 cytotox
CN1CCN(c2ccc([N+](=O)[O-])cc2C(=O)N2CCCCC2)CC1	0.1%	18.9%	i	0.7%	-4.3%	i
C/C(CC1CC(C)(C)OC1=O)=N\NC(N)=S (stereo not given)	7.9%	-21.4%	i	0.8%	2.5%	i
Oc1ccc2[nH]ccc2c1	-2.0%	17.0%	i	8.2µM*	-2.5%	i
Cc1cccc(NC(=O)c2sc(-n3nc(C)c(CCC(C)C)c3C)nc2C)c1C	.	.	i	.	.	i
CCOc1ccc(C2c3c(oc4ccc(C)cc4c3=O)C(=O)N2c2nc(C)c(C)s2)cc1OC (stereo not given)	.	.	i	.	.	i
CCOc1ccc(NC(=O)Cc2csc(COc3cccc(C)c3)n2)cc1	.	.	i	.	.	i
CCOC(=O)C1CCN(Cc2ccc(O)c3ncccc23)CC1	-29.7%	4.11µM*	23.1µM*	0.92µM*	?	16.4µM*
COc1cc2c(cc1OC)C(c1ccc(-c3ccccc3Cl)o1)=NCC2	12.6µM*	?	i	?	?	i
O=C(c1cccs1)N(Cc1cc2ccccc2[nH]c1=O)c1ccccc1	-2.1%	-69.9%	?	0.5%	15.5%	5.17µM*
COc1ccc(N2CCN(c3ccc(-c4nc(-c5ccccc5)no4)cc3[N+](=O)[O-])CC2)cc1	.	.	i	.	.	i
CC(=O)NC(C)(c1ccccc1)c1nc(-c2cccc3cccnc23)cs1 (stereo not given)	15.9%	.	i	.	1.3%	i
COc1ccccc1C(=O)NCC(c1cccs1)N1CCc2ccccc21 (stereo not given)	-15.0%	18.4µM*	?	13.6%	-1.0%	?
Cc1cccc2c1Sc1ccc(Cl)cc1CC2N1CCNCC1 (stereo not given)	?	11.6µM*	?	28.7%	23.1µM*	?
CCOc1ccc(OCC)c(NC(=O)C2CCN(c3ncccn3)CC2)c1	-3.1%	-3.5%	i	4.5%	1.6%	9.2µM*
Cc1cc(NC(=O)CCS(=O)(=O)c2nc(-c3ccccc3)cc(C(F)(F)F)n2)no1	-14.4%[9.24 µM]	5.17µM*	?	?	?	i
CC(C)C1=NN(C(=O)c2cccnc2)C(O)(C(F)(F)F)C1 (stereo not given)	-1.7%	?	i	2.2%	5.5%	i
Nc1nc(Nc2ccccc2F)sc1C(=O)c1ccc(Cl)cc1	.	.	i	.	.	i
CCOC(=O)c1c(N/N=C/c2cccnc2)n[nH]c1C	?	?	9.2µM*	?	?	5.8µM*
CN(C)c1ccc(S(=O)(=O)NCC(=O)NCCC2=CCCCC2)cc1[N+](=O)[O-]	2.1%	-2.9%	i	0.0%	-2.5%	18.4µM*
COc1cc(C(=O)N/N=C/c2cc([N+](=O)[O-])cs2)cc(OC)c1OC	1.46µM*	5.8µM*	?	?	2.91µM*	1.16µM*
CCCc1cc(NCCCCO)n2c(nc3ccccc32)c1C#N	-13.0%	17.4%	i	19.5%	-11.0%	23.1µM*
Cc1nc2sccn2c(=O)c1S(=O)(=O)Nc1cc(Cl)ccc1O	.	.	i	.	.	i
O=C(NCCC1CCCCN1S(=O)(=O)c1cccs1)C(=O)NCc1ccccc1 (stereo not given)	-15.6%	?	?	?	-22.5%	14.6µM*
COc1nc(C#N)nc(N2CCCC2)n1	.	.	i	.	.	i
CN(CC1COc2ccccc2O1)C(=O)c1cccc(S(=O)(=O)N2CCCC2)c1 (stereo not given)	?	0.5%	i	0.9%	-1.5%	8.2µM*
SMILES	HT1080 IDH1KD tx	MCF10A rereplic	KB-3-1 cytotox	SW480 rereplic	HT1080NT lethal	KB-V1 cytotox
COc1ccccc1-c1cnc(C(O)c2ccc(C(C)(C)C)cc2)[nH]1 (stereo not given)	?	.	?	.	-7.3%	20.6µM*
COc1ccc(C(=O)c2oc3nc(C)cc(C)c3c2N)cc1	10.9%	14.6%	i	16.3%	11.2%	?
Cc1ccccc1NC(=O)CCCSc1nc2ccccc2s1	1.0%	12.7%	i	0.3%	-3.6%	14.6µM*
N#Cc1ccsc1NC(=O)COC(=O)c1ccc2ccccc2c1	-11.7%	15.6%	i	-1.6%	-13.6%	i
CCCNC(=O)COC(=O)c1ccccc1C(=O)c1ccc(Cl)c([N+](=O)[O-])c1	5.17µM*	?	?	6.51µM*	9.2µM*	i
COc1ccc(NC(=O)c2cccc(N3CCCS3(=O)=O)c2)cc1	.	.	i	.	.	i
CCOc1ncccc1C(=O)NCc1ccc(C)cc1	5.6%	?	i	-82.3%	1.0%	18.4µM*
CCCCN1C(=O)C(NC(=O)c2ccc(C(C)(C)C)cc2)(C(F)(F)F)C(C(=O)OC)=C1C (stereo not given)	.	.	i	.	.	i
COc1ccc(C(CNC(=O)c2cccc(S(=O)(=O)N3CCCc4ccccc43)c2)N(C)C)cc1 (stereo not given)	?	17.0%	?	?	-4.1%	2.31µM*
CCOC(=O)c1sc2nc(CC(=O)OC)nc(NCc3ccco3)c2c1C	0.4%	-0.5%	i	0.5%	11.0%	3.26µM*
CCc1ccc(CC2S/C(=C(\C#N)C(C)=O)NC2=O)cc1 (stereo not given)	?	?	?	20.2%	-29.5%	7.31µM*
CCOCCCNC(=O)c1c(N)n(-c2ccc(S(N)(=O)=O)cc2)c2nc3ccccc3nc12	10.7%	?	i	?	8.7%	i
CCOC(=O)C1CCN(C(=O)C2CCN(S(=O)(=O)c3cc(Cl)ccc3Cl)CC2)CC1	-26.7%	-2.4%	i	-2.6%	8.1%	23.1µM*
O=C(CCl)Nc1ccc(S(=O)(=O)NC2=NCCCCC2)cc1	18.4µM*	20.6µM*	14.6µM*	?	?	16.4µM*
Cc1ccc(S(=O)(=O)NCCc2nnc3ccc(SCC(=O)Nc4c(C)cc(C)cc4C)nn23)cc1	.	.	i	.	.	i

High-throughput results: PubChem, National Center for Advancing Translational Sciences (NCATS)
